# Reference: PubChem BioAssay (Tox21)
# Results filed as inconclusive are left out. A number with no mark means an inactive call. Activity calls are given as the source filed them. Calls follow the shape of the dose curve; as a rule, active = well fitted cell-killing curve with a large enough effect in the repeat runs (not every such curve was filed as active); inconclusive = weak or mixed curves, or effect the other way; inactive = no such curve, though single readings can be large or run the other way.
# Test: qHTS assay to identify small molecule antagonists of the estrogen related receptor signaling pathway with the pleiotropic PPARgamma coactivator (PGC) from Tox21 10K library - cell viability counter screen (AID 1224840); also: nearly all actives have a fitted effect of over 40% in size
# Details: PGC/ERR reporter cells viability, CellTiter-Fluor, 17.5 h; series mostly up to 92.4 µM; viability change, negative = cytotoxic: at the top concentration
# Excerpt: National Center for Advancing Translational Sciences [NCATS]
# NIH Chemical Genomics Center [NCGC]
# U.S. Environmental Protection Agency [EPA]
# National Institutes of Environmental Health Sciences [NIEHS]
# National Toxicology Program [NTP]
# U.S. Food and Drug Administration [FDA]
# Estrogen related receptors (ERRs), the first orphan nuclear receptors discovered, play an important role in the control of cellular energy metabolism. ERRs are required for high-energy production in response to the environmental challenges. The pleiotropic PPARgamma coactivator (PGC) is a major partner of ERR and a key regulator in energy homeostasis. Together they have been implicated in the etiology of metabolic disorders such as Type 2 diabetes and metabolic syndrome. ERR-alpha was also identified as an adverse marker for breast cancer progression; ERR-alpha-positive tumors have a poor prognosis. To screen and to identify environmental compounds that perturb the ERR and PGC/ERR signaling pathways could provide valuable information for potential therapeutic or preventive measures in the treatment of metabolic disease. To differentiate true PGC/ERR antagonists or agonist from cytotoxic substances, the assay is multiplexed with cell viability assay.
# Tox21 Assay Protocol Summary:
# The PGC/ERR cells were dispensed at 2,000 cells/5 ul/well in 1536-well white plates using a Multidrop dispenser. After the assay plates were incubated at a 37 C/5% CO2 incubator for 6 hours, 23 nL of compounds dissolved in DMSO, positive and negative controls or DMSO only was transferred to the assay plate by a pin tool. The plates were incubated at 37 C for 17.5 hours. 1 ul/well of CellTiter-Fluor reagent was added into the assay plates using a Flying Reagent Dispenser. After 30-minute incubation at 37 C/5% CO2, the fluorescence intensity in the plates was measured using a ViewLux plate reader.
# % is scaled to controls: 0 for no effect and ±100 for the full control effect; potency is read from the fitted curve at half-maximal effect.
SMILES,"viability change, negative = cytotoxic",Potency
Cc1cc(CCCOc2c(C)cc(-c3noc(C(F)(F)F)n3)cc2C)on1,-4.53% [at 42.5 µM],
CCCCCCCCCCCC(=O)OCC(O)CO (stereo not given),-7.11%,
COc1cc(C(C)=O)ccc1OCCCN1CCC(c2noc3cc(F)ccc23)CC1,-20.9% [at 42.5 µM],
CCOC(=O)N1CCC(Nc2ccc(Cl)cc2N)CC1,-1.52% [at 42.5 µM],
CCOC(=O)c1c(N)sc2c1CCN(Cc1ccccc1)C2,-0.122% [at 42.5 µM],
CCCCCCCCCCCCCCN(C)C,-1.6% [at 19 µM],
CC(CO)(CO)C(=O)O,4.77%,
Cc1ccc2c(c1[N+](=O)[O-])C(=O)c1ccccc1C2=O,1.51% [at 42.5 µM],
CCN(CC)CC(=O)Nc1c(C)cccc1C(=O)OC,-1.89% [at 42.5 µM],
CCN(Cc1cccc(S(=O)(=O)O)c1)c1ccc(C(=C2C=CC(=[N+](CC)Cc3cccc(S(=O)(=O)O)c3)C=C2)c2ccccc2S(=O)(=O)[O-])cc1,,27.4 µM (active)
CCCCCCC(CO)CCCC (stereo not given),0.26%,
c1ccc(CCCc2ccncc2)cc1,-7.84%,
CCSC(=O)N(CC)CC,8.87%,
O=C(O)CNC(=O)c1ccccc1I,7.93% [at 42.5 µM],
COc1ccc(CCN(C)CCCN2CCc3cc(OC)c(OC)cc3CC2=O)cc1OC,-17.9% [at 42.5 µM],
O=C(O)c1cc(Cl)cc(Cl)c1O,8.9%,
Oc1ccc2c(c1)Cc1ccccc1-2,1.62%,
CNc1c2c(nn1C)CCCC2,-10.5% [at 42.5 µM],
CCOC(=O)c1ccc(NC(=O)CN2CCCCC2)cc1,14.1% [at 42.5 µM],
Cc1cn([C@H]2C[C@H](F)[C@@H](CO)O2)c(=O)[nH]c1=O,1.73% [at 42.5 µM],

SMILES,"viability change, negative = cytotoxic",Potency
COc1ccc(-c2cc(=S)ss2)cc1,2.89% [at 42.5 µM],
C=C(C)c1ccccc1,0.197%,
CC(=O)N[C@@H](Cc1ccc(O)cc1)C(=O)O,2.46% [at 42.5 µM],
O=P(O)(O)Oc1ccccc1,7.96%,
O=C1OC[C@H](Cc2cccc(O)c2)[C@H]1Cc1cccc(O)c1,-5.23% [at 42.5 µM],
CC(C)N(C)C,0.213%,
CCCCCCCC/C=C\CCCCCCCC(=O)OCCO,0.9%,
CCCCCCCC(=O)OCCCCCC,2.56%,
CN1CCCN(C(c2ccccc2)c2ccc(Cl)cc2)CC1 (stereo not given),,26.6 µM (active)
N[C@@H](Cc1cc(I)c(O)c(I)c1)C(=O)O,-0.278% [at 42.5 µM],
O=C(Nc1ccc(C(=O)O)c(O)c1)c1ccccc1,10.8% [at 42.5 µM],
CC(CCc1ccc(O)cc1)NCCc1ccc(O)c(O)c1 (stereo not given),-0.311% [at 42.5 µM],
CC[C@@H](CO)NCCN[C@@H](CC)CO,12.2% [at 42.5 µM],
C=C(C)C(=O)OCCC(F)(F)C(F)(F)C(F)(F)C(F)(F)C(F)(F)C(F)(F)F,2.54%,
CCCCCC,11%,
Nc1ccc(F)cc1,-2.58%,
COc1ccc(C2C(=O)c3ccccc3C2=O)cc1,13.6% [at 42.5 µM],
O=C(O)CCS,4.33%,
CCCCCCC(O)CCCCCCCCCCC(=O)OC (stereo not given),-24.8%,
CCN(CC)c1ccc(C(=C2C=CC(=[N+](CC)CC)C=C2)c2ccc(S(=O)(=O)O)cc2S(=O)(=O)[O-])cc1,,27.3 µM (active)
